Records with an inconclusive call do not appear. Activity calls are given as the source filed them. Unless noted, calls follow the shape of the dose curve; as a rule, active = well fitted curve in the direction sought with a large enough effect; inconclusive = small, poorly fitted or top-dose-only effect, or another doubt; inactive = no such curve, though single readings can be large; an effect the other way counts as inactive or inconclusive.
Experiments:
[1] = molecular target: Parathyroid hormone/parathyroid hormone-related peptide receptor (Homo sapiens) (UniProt Q03431); test: qHTS for PTHR1 Agonists: Optimization Screen against the NCGC LOPAC library (AID 1347079);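 also: GloSensor cAMP luminescence in HEK-293 GP2 cells expressing human PTHR1 with IBMX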
Summary of the method: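 Compounds were tested across a qHTS titration. PTHR1-expressing GP2 cells report cAMP rises via GloSensor luminescence after 1 hr compound exposure at 37C with IBMX present.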

[2] = qHTS of pediatric cancer cell lines to identify multiple opportunities for drug repurposing: Primary screen for SJ-GBM2 cells (AID 1347091); also: potency is read from the fitted curve at half-maximal effect
Summary of the method: (§1)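 Cell viability, CellTiter-Glo luminescence; 500-1,000 cells/well, 8- or 11-point titration, 48 h compound exposure at 37 degrees C, 5% CO2. Controls: DMSO neutral, bortezomib 2.3 µM final as positive.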

[3] = qHTS of pediatric cancer cell lines to identify multiple opportunities for drug repurposing: Primary screen for SK-N-MC cells (AID 1347093); also: potency is read from the fitted curve at half-maximal effect
Summary of the method: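 Metabolically active cells were quantified by ATP-dependent luminescence (CellTiter-Glo, 15 min at room temperature) following 48 h treatment. Cells had been plated at 500-1,000 per well and settled for 5 h beforehand.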

[4] = qHTS of pediatric cancer cell lines to identify multiple opportunities for drug repurposing: Primary screen for Saos-2 cells (AID 1347097); also: nearly all actives have a fitted effect of over 40% in size; also: potency is read from the fitted curve at half-maximal effect
Summary of the method: (§2)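 Luminescence from CellTiter-Glo served as readout of metabolically active cells after 48 h compound exposure. Titrations: MIPE 11-point, from 0.78 nM; NPC 8-point, from 0.59 nM (final). Concentration-response curves came straight from the primary screen.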

[5] = qHTS of pediatric cancer cell lines to identify multiple opportunities for drug repurposing: Primary screen for SK-N-SH cells (AID 1347098); also: nearly all actives have a fitted effect of over 65% in size; also: potency is read from the fitted curve at half-maximal effect
Summary of the method: (§3)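 Cells (500-1,000/well) rested 5 h, then received compounds for 48 h; metabolically active cells were measured by CellTiter-Glo luminescence. Final concentrations spanned up to 46 µM (MIPE, 11-point) or 0.59 nM-46 µM (NPC, 8-point) in primary screens, 11-point in follow-ups.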

[6] = qHTS of pediatric cancer cell lines to identify multiple opportunities for drug repurposing: Primary screen for NB1643 cells (AID 1347099); also: nearly all actives have a fitted effect of over 50% in size; also: potency is read from the fitted curve at half-maximal effect
Summary of the method: as §2

[7] = qHTS of pediatric cancer cell lines to identify multiple opportunities for drug repurposing: Primary screen for BT-12 cells (AID 1347101); also: nearly all actives have a fitted effect of over 25% in size; also: potency is read from the fitted curve at half-maximal effect
Summary of the method: as §3

[8] = qHTS of pediatric cancer cell lines to identify multiple opportunities for drug repurposing: Primary screen for OHS-50 cells (AID 1347103); also: nearly all actives have a fitted effect of over 40% in size; also: potency is read from the fitted curve at half-maximal effect
Summary of the method: as §3

[9] = qHTS of pediatric cancer cell lines to identify multiple opportunities for drug repurposing: Primary screen for RD cells (AID 1347104); also: nearly all actives have a fitted effect of over 55% in size; also: potency is read from the fitted curve at half-maximal effect
Summary of the method: as §2

[10] = molecular target: T1, Tyrosine-protein phosphatase non-receptor type substrate 1 (Homo sapiens) + Leukocyte surface antigen CD47 (Homo sapiens) (UniProt P78324+Q08722); test: CD47-SIRPalpha protein protein interaction - HTRF assay qHTS validation (AID 1347058; active = well fitted curve in the direction sought with a large enough effect in the signal ratio, not every such curve was filed as active; the % refers to the signal ratio;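 also: recombinant soluble extracellular CD47 with His tag and biotinylated SIRPalpha domains; series mostly up to about 38 µM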)
Summary of the method: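 TR-FRET read (Ch1/Ch2 ratio) of soluble extracellular CD47 and Avi-biotinylated SIRPalpha domains in PBS pH 7.4 with 0.05% IGEPAL; 7-point compound titration. Sequential 30 min room-temperature steps; non-biotinylated SIRPalpha as control inhibitor.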

[11] = molecular target: T1, Tyrosine-protein phosphatase non-receptor type substrate 1 (Homo sapiens) + Leukocyte surface antigen CD47 (Homo sapiens); test: CD47-SIRPalpha protein protein interaction - Alpha assay qHTS validation (AID 1347059);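 also: bead proximity luminescence from CD47 binding SIRPalpha after compound preincubation with SIRPalpha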; also: potency is read from the fitted curve at half-maximal effect
Summary of the method: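 Binding is measured by AlphaScreen proximity: Ni-NTA acceptor beads capture His-CD47, streptavidin donor beads capture biotin-SIRPalpha. Each of three additions (SIRPalpha with compound, CD47, beads) incubates 30 min at room temperature protected from light.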

[12] = qHTS of pediatric cancer cell lines to identify multiple opportunities for drug repurposing: Primary screen for DAOY cells (AID 1347090); also: nearly all actives have a fitted effect of over 55% in size; also: potency is read from the fitted curve at half-maximal effect
Summary of the method: as §1

[13] = qHTS of pediatric cancer cell lines to identify multiple opportunities for drug repurposing: Primary screen for A673 cells (AID 1347092); also: nearly all actives have a fitted effect of over 45% in size; also: potency is read from the fitted curve at half-maximal effect
Summary of the method: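 A673 cells (500-1,000 cells/well) were treated 48 hours at 37 degrees C with compounds at 11-point (0.78 nM to 46 µM) or 8-point (0.59 nM to 46 µM) dilutions. Viability read by CellTiter-Glo luminescence; concentration-response curves fitted.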

[14] = qHTS of pediatric cancer cell lines to identify multiple opportunities for drug repurposing: Primary screen for BT-37 cells (AID 1347094); also: potency is read from the fitted curve at half-maximal effect
Summary of the method: as §2

[15] = qHTS of pediatric cancer cell lines to identify multiple opportunities for drug repurposing: Primary screen for NB-EBc1 cells (AID 1347095); also: potency is read from the fitted curve at half-maximal effect
Summary of the method: as §2

[16] = qHTS of pediatric cancer cell lines to identify multiple opportunities for drug repurposing: Primary screen for U-2 OS cells (AID 1347096); also: nearly all actives have a fitted effect of over 50% in size; also: potency is read from the fitted curve at half-maximal effect
Summary of the method: as §3

[17] = qHTS of pediatric cancer cell lines to identify multiple opportunities for drug repurposing: Primary screen for LAN-5 cells (AID 1347100); also: potency is read from the fitted curve at half-maximal effect
Summary of the method: as §3

[18] = qHTS of pediatric cancer cell lines to identify multiple opportunities for drug repurposing: Primary screen for Rh18 cells (AID 1347102); also: nearly all actives have a fitted effect of over 65% in size; also: potency is read from the fitted curve at half-maximal effect
Summary of the method: as §3

[19] = qHTS of pediatric cancer cell lines to identify multiple opportunities for drug repurposing: Primary screen for TC32 cells (AID 1347089); also: nearly all actives have a fitted effect of over 60% in size; also: potency is read from the fitted curve at half-maximal effect
Summary of the method: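 TC32 cells, 500-1,000/well in growth medium, compound-treated 48 h at 37 °C; viability from CellTiter-Glo luminescence. Primary screen: MIPE 11-point (0.78 nM–46 µM final), NPC 8-point (0.59 nM–46 µM final); confirmatory at 11-point dilutions.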

Measured: Potency

T1 sequence (P78324 whole entry, looked up, the tested form may be a part): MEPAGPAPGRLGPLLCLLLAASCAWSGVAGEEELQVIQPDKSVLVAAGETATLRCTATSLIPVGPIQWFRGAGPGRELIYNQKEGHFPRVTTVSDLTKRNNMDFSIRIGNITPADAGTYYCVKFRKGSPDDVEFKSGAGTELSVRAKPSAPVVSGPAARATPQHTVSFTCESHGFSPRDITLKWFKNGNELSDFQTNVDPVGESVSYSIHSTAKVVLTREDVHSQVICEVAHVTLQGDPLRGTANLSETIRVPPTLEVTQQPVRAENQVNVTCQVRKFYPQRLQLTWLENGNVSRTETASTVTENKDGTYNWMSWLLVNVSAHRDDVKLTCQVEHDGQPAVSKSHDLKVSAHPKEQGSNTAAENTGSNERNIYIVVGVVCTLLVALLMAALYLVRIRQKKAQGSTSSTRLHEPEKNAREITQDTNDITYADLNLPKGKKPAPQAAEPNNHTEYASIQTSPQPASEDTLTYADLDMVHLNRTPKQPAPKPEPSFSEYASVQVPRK
T1 sequence (Q08722 whole entry, looked up, the tested form may be a part): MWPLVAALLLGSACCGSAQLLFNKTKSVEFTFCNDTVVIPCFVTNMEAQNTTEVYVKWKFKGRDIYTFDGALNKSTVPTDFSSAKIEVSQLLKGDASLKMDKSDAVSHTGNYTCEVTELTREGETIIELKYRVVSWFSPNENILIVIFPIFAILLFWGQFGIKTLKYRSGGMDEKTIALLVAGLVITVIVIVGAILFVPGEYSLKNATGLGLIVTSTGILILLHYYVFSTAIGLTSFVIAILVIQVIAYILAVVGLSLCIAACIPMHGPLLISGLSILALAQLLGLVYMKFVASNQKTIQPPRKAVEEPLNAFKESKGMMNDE
Chain of Parathyroid hormone/parathyroid hormone-related peptide receptor (Homo sapiens) (Q03431 whole entry, looked up): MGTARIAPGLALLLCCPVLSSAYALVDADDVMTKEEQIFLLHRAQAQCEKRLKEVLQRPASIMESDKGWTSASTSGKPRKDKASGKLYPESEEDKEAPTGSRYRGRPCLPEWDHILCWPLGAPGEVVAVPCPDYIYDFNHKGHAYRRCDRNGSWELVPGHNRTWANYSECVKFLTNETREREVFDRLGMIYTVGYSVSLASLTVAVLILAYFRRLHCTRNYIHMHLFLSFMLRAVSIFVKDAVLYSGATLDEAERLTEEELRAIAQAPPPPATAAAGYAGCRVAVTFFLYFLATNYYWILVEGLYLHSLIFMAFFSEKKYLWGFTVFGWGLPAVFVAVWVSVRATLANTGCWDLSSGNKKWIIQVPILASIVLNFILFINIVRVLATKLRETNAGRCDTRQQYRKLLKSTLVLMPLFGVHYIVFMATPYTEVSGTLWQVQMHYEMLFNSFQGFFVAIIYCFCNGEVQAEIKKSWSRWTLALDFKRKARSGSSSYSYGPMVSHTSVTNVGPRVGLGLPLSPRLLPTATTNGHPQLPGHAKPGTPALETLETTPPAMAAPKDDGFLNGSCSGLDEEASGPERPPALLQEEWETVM

O=C1NCN(c2ccccc2)C12CCN(CCCC(c1ccc(F)cc1)c1ccc(F)cc1)CC2
inactive: [1] | [6]
active: [2] 23.7 µM | [3] 16.8 µM | [4] 13.3 µM | [5] 13.7 µM | [7] 13.8 µM | [8] 15.5 µM | [9] 26.6 µM

CCn1ccnc1CC1COc2ccccc2O1 (stereo unspecified)
not listed: [18] | [19]
inactive: all other assays above

CCN(CC)CCNC(=O)c1ccc(NC(C)=O)cc1
not listed: [12] | [19]
inactive: all other assays above

COC(=O)C1=C(C)NC(C)=C(C(=O)OCCN(C)Cc2ccccc2)C1c1cccc([N+](=O)[O-])c1 (stereo unspecified)
inactive: [1]
active: [4] 29.9 µM | [5] 4.33 µM | [6] 21.1 µM | [8] 17.4 µM

C[n+]1cc2c3c(ccc2c2ccc4cc5c(cc4c21)OCO5)OCO3
inactive: [1]
active: [19] 3.25 µM | [12] 2.31 µM | [2] 1.16 µM | [13] 1.16 µM | [3] 1.3 µM | [14] 2.13 µM | [15] 1.03 µM | [16] 2.91 µM | [4] 4.11 µM | [5] 1.5 µM | [6] 1.16 µM | [17] 1.16 µM | [7] 1.69 µM | [18] 2.06 µM | [8] 2.13 µM | [9] 1.84 µM

C[C@]12C=CC(=O)C=C1CC[C@H]1[C@@H]3C[C@@H](O)[C@](O)(C(=O)CO)[C@@]3(C)C[C@H](O)[C@@]12F
not listed: [10] | [11]
inactive: all other assays above

C[N+](C)(C)CCCCCCCCCC[N+](C)(C)C
not listed: [18] | [19]
inactive: all other assays above

Fc1ccc(C(c2ccc(F)cc2)N2CCN(C/C=C/c3ccccc3)CC2)cc1
active: [8] 17.4 µM
inactive: [10] | [11] | [1] | [6] | [18]

CN1C[C@H](C(=O)N[C@]2(C)O[C@@]3(O)[C@@H]4CCCN4C(=O)[C@H](Cc4ccccc4)N3C2=O)C[C@@H]2c3cccc4[nH]cc(c34)C[C@H]21
inactive: [10] | [1] | [19] | [12] | [14] | [15] | [16] | [6] | [17] | [9]
active: [5] 30.7 µM

c1ccc2c(c1)CCCC2C1=NCCN1 (stereo unspecified)
not listed: [11] | [18] | [19]
inactive: all other assays above

OC(CCN1CCCCC1)(c1ccccc1)C1CCCCC1 (stereo unspecified)
inactive: [1] | [12] | [13] | [3] | [15] | [16] | [6] | [17] | [18]

Cc1cc(C)c(/C=C2\C(=O)Nc3ccccc32)[nH]1
active: [3] 18.8 µM | [8] 15.5 µM
not listed: [4] | [10] | [18]
inactive: all other assays above

CN(C)CC[C@@H](c1ccc(Br)cc1)c1ccccn1
not listed: [8] | [10] | [11] | [19]
inactive: all other assays above

CCCCCCCC/C=C\CCCCCCCC(=O)NCc1ccc(O)c(OC)c1
active: [13] 2.66 µM
not listed: [2] | [3] | [4] | [7] | [8] | [15] | [17]
inactive: all other assays above

NC(N)=N/N=C/c1c(Cl)cccc1Cl
not listed: [5] | [7] | [8] | [9] | [12] | [13] | [18]
inactive: all other assays above

CCN1CCc2nc(N)oc2CC1
not listed: [10] | [18]
inactive: all other assays above

Cc1nc2ccccn2c(=O)c1CCN1CCC(C(=O)c2ccc(F)cc2)CC1
not listed: [3] | [4] | [7] | [8] | [10] | [13]
inactive: all other assays above

Nc1c2c(nc3ccccc13)CCCC2O (stereo unspecified)
not listed: [19]
inactive: all other assays above

CC(C)(Oc1ccc(CCNC(=O)c2ccc(Cl)cc2)cc1)C(=O)O
not listed: [4] | [12] | [18] | [19]
inactive: all other assays above

CCCCOCCOCCOCc1cc2c(cc1CCC)OCO2
not listed: [1] | [8] | [10] | [11] | [12] | [19]
inactive: all other assays above

OCCN1CCN(CCCN2c3ccccc3C=Cc3ccccc32)CC1
not listed: [5] | [8] | [9] | [19]
inactive: all other assays above

CC(=O)Oc1cc(C(C)C)c(OCCN(C)C)cc1C
not listed: [4] | [10] | [11] | [12]
inactive: all other assays above

CC(=O)[C@]1(O)Cc2c(O)c3c(c(O)c2[C@@H](O[C@H]2C[C@H](N)[C@H](O)[C@H](C)O2)C1)C(=O)c1ccccc1C3=O
inactive: [1]
active: [11] 16.5 µM | [19] 0.47 µM | [12] 2.11 µM | [13] 0.422 µM | [3] 0.237 µM | [14] 0.174 µM | [16] 6.68 µM | [4] 3.35 µM | [5] 0.433 µM | [6] 0.376 µM | [7] 0.55 µM | [8] 1.1 µM | [9] 1.06 µM

— PubChem BioAssay (NCATS)
